Most compounds without a hit are left out; they make up all but 0.18% or so of the library.
TSG101-PTAP inh = blocks PTAP/TSG101 interaction to inhibit HIV-1 budding; Potency, µM (highest dose often 115 µM), inactives show at the highest dose activity change, negative = inhibition, usual class: inhibitors; Q99816; 340,000 tested, under 10 active; Fluorescence polarization, FITC-PTAP peptide / Tsg101 binding; active means well fitted inhibition curve with a large enough effect in the main read-out, with a control signal flat, not every such curve was filed as active; inconclusive means small, poorly fitted or top-dose-only effect, or effect the other way, or a change in a side signal; inactive means no such curve, though single readings can be large or run the other way; further: potency means the concentration at half of the fitted maximal effect; % of control where 0% means no effect
Target sequence (Q99816 whole entry, looked up): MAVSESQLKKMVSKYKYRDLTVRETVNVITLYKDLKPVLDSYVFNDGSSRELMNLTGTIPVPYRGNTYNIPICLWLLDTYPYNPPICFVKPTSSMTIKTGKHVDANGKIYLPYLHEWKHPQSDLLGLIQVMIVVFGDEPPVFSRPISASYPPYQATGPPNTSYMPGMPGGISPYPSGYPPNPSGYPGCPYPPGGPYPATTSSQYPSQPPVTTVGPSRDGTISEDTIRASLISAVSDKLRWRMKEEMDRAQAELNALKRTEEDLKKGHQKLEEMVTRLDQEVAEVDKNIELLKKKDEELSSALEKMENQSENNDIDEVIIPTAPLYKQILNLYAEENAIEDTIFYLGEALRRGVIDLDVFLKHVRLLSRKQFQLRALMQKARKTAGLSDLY
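Tsg101 binding domain (10 uM final) was mixed with compound and a FITC-labeled PTAP peptide (50 nM final) in HEPES pH 7.5 buffer with NaCl, Tween 20, EDTA and TCEP; fluorescence polarization was read after 20 min at r.t.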
Anesthetic bind = candidate novel general anesthetic via apoferritin binding; Potency, µM (highest dose often 77.5 µM), without a hit: top-dose activity change, negative = displacement, hits mostly inhibitors; AID 485281; hit rate 0.074% among 350,000; P02791; apoferritin/1-aminoanthracene competitive binding, fluorescence; further: potency means the concentration at half of the fitted maximal effect; on the % scale 0 is the no-effect control and ±100 the full control effect; nearly all actives have a fitted effect of over 20% in size
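Concentration-response curves derived by four-parameter Hill fitting of normalized fluorescence, where compounds displaced 1-AMA from 10 uM horse apoferritin following a brief 10 min room-temperature incubation; propofol titration acted as positive control.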
mIDH1 inhibitor = human IDH1 R132H inhibition. O75874. IDH1-R132H enzyme, NADPH consumption, diaphorase/resazurin fluorescence. Potency, µM (top dose mostly 76.6 µM), for inactives: at the highest dose activity change, negative = inhibition, most hits filed as inhibitors. hit rate 0.093% among 390,000. AID 602179; further: potency means the concentration at half of the fitted maximal effect; on the % scale 0 is the no-effect control and ±100 the full control effect; nearly all actives have a fitted effect of over 65% in size
Target sequence (O75874 whole entry R132H, stated change not applied): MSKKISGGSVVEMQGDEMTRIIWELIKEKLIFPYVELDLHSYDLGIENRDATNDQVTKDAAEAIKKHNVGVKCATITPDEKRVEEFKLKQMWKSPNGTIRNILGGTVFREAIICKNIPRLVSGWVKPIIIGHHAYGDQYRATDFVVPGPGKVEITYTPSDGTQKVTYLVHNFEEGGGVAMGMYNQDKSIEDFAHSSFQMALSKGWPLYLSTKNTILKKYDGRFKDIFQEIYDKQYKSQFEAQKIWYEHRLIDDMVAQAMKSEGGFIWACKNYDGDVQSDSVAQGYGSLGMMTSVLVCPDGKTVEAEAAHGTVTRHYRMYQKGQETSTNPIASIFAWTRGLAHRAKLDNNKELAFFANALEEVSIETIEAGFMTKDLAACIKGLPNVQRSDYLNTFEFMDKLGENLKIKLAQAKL
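IDH1-R132H (0.5 ug/mL dispensed) in pH 7.5 Tris buffer was preincubated 30 min with compound, then given a substrate mix of 0.016 mM NADPH and 2 mM alpha-KG for 80 min at room temperature; remaining NADPH was read by diaphorase/resazurin fluorescence.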
ERG-DNA inh = inhibitors of human ERG Ets domain-DNA interaction; P11308; fluorescence polarization, His-ERG Ets domain / labelled DNA; Potency, µM (top dose mostly 76.9 µM), for the others: at the highest dose FP activity, negative = inhibition, most hits filed as inhibitors; hit rate 0.028% among 370,000; AID 624246; active means well fitted inhibition curve with a large enough effect in the polarisation, with a control signal flat; inconclusive means small, poorly fitted or top-dose-only effect, or effect the other way, or a change in a side signal; inactive means no such curve, though single readings can be large or run the other way; the % refers to the polarisation;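 further: polarization taken with two DNA probes labelled with fluorescein and Texas red; potency means the concentration at half of the fitted maximal effect; % of control where 0% means no effect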
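His-tagged ERG Ets domain (1 uM in the protein solution; 300mM KCl, 50mM Tris-HCl, 1mM EDTA, 1mM DTT, pH 7.5) received compound, then a probe mix of 5 nM fluorescein-DNA and 100nM Texas-615-DNA. Fluorescence polarization was read for both dyes.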
IDH1 autofl = autofluorescence interference, mutant IDH1 hit counter-screen | 750 tested, under 10 active | inhibition of signal, % at 51.2 µM | AID 623980 | shares compounds with mIDH1 inhibitor | Resorufin detection reagent fluorescence interference, cell-free;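 further: 0% = wells with normal resorufin and full inhibition = wells lacking resorufin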
IDH1 WT = selectivity of mutant IDH1 inhibitors: human wild-type IDH1. shares compounds with mIDH1 inhibitor. WT IDH1 enzyme, NADPH diaphorase/resazurin fluorescence. Potency, µM (series often up to 115 µM), inactives show at the highest dose activity change, negative = inhibition, usual class: inhibitors. hit rate 9% among 750;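 further: potency means the concentration at half of the fitted maximal effect; 0% = full WT IDH1 enzyme control and full inhibition = no enzyme wells; nearly all actives have a fitted effect of over 55% in size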
IDH1 R132H conf = mutant IDH1 (human) inhibition, confirmed; shares compounds with mIDH1 inhibitor; IDH1 R132H enzyme, NADPH diaphorase/resazurin fluorescence; Potency, µM (highest dose often 76.6 µM), for the others: at the top dose activity change, negative = inhibition, actives largely listed as inhibitors; hit rate 83% among 750; AID 624002; further: potency means the concentration at half of the fitted maximal effect; nearly all actives have a fitted effect of over 50% in size
The depositor's hits bear a star; ? = inconclusive; · = no result given. Unless noted, the call rests on the fitted dose curve; in most records, active means well fitted curve in the direction sought with a large enough effect; inconclusive means small, poorly fitted or top-dose-only effect, or another doubt; inactive means no such curve, though single readings can be large; an effect the other way counts as inactive or inconclusive.

SMILES	TSG101-PTAP inh	Anesthetic bind	mIDH1 inhibitor	ERG-DNA inh	IDH1 autofl	IDH1 WT	IDH1 R132H conf
CCOC(=O)c1ccc(N2C(=O)c3n[nH]c(C)c3C2c2ccc(C(C)(C)C)cc2)cc1 (centres undefined)	·	-3.2%	-8.0%	-7.5%	·	·	·
Cc1ccc(C(C(=O)NC2CCCC2)N(Cc2ccc(F)cc2)C(=O)c2csnn2)o1 (centres undefined)	-8.7%	?	-3.1%	-3.4%	·	·	·
Cc1cc(C(=O)N2CCCCCC2)cs1	-2.2%	-20.5%	1.9%	13.4%	·	·	·
O=C(NC1CCCCC1)C(c1cccs1)N(C(=O)C(F)(F)F)c1ccccc1 (centres undefined)	-3.8%	-16.7%	?	·	-12.4	5.4%	20µM*
CC(=O)Oc1ccc(C(=O)[C@H]2[C@H]3C(=O)N(c4ccc(C)cc4C)C(=O)[C@H]3[C@@H]3C=CC=NN32)cc1	-0.6%	-16.8%	41.4µM*	7.2%	4.4	-10.7%	28.2µM*
CCOC(=O)N1CCN(Cc2nc(N)nc(Nc3ccc(Oc4ccccc4)cc3)n2)CC1	-1.3%	-21.5%	52.1µM*	-0.9%	1.7	-7.3%	?
Cc1ccc(NC(CNS(=O)(=O)c2ccc(Cl)cc2)c2ccccc2)cc1 (centres undefined)	-1.9%	35.1%	-2.7%	3.8%	·	·	·
CC(=O)C1=C(O)C2(C)c3c(O)c(C)c(O)c(C(C)=O)c3OC2CC1=O (centres undefined)	·	·	-12.3%	·	·	·	·
Cc1ccc(/C=C/C(=O)c2ccc([N+](=O)[O-])o2)cc1	-2.4%	·	35.5µM*	2.8%	-9.8	?	8.91µM*
CCOc1ccc(C2c3c(-c4cc(C)ccc4O)n[nH]c3C(=O)N2Cc2cccnc2)cc1OCC (centres undefined)	·	-23.7%	?	-5.9%	-2.6	0.4%	35.5µM*
O=C(NC1CCCCC1)N(Cc1nc2ccccc2c(=O)[nH]1)C1CCCCC1	-9.0%	-12.4%	0.5%	5.1%	·	·	·
COc1cc(/C=C2\SC(=Nc3ccccc3)N(CCc3c[nH]c4ccccc34)C2=O)ccc1OC(C)C(=O)O (centres undefined)	0.9%	-6.3%	?	-2.8%	·	·	·
CCc1ccc(C2c3c(-c4cc(C)ccc4O)n[nH]c3C(=O)N2Cc2cccnc2)cc1 (centres undefined)	·	-17.3%	28.2µM*	2.7%	-6.7	-3.0%	15.8µM*
COc1ccc(NS(=O)(=O)c2ccc(NC(=S)NC(=O)/C=C/c3ccccc3)cc2)nn1	-2.5%	-7.9%	?	-2.2%	-7.3	?	25.1µM*
CCC(C)(C)NC(=O)C(c1ccc(C)o1)N(Cc1cccs1)C(=O)Cn1nnc2ccccc21 (centres undefined)	0.3%	?	?	-3.1%	-3.9	-5.2%	22.4µM*
Cc1ccc(C2c3c(-c4ccccc4O)n[nH]c3C(=O)N2Cc2ccncc2)cc1 (centres undefined)	1.2%	-3.4%	?	3.9%	2.0	4.4%	35.5µM*
CN(C)S(=O)(=O)c1ccc2nc(NC(=O)c3cccnc3)sc2c1	0.8%	-19.4%	4.7%	-18.1%	·	·	·
CC(C)CCSc1nc(N2CCOCC2)c2c(c1C#N)CC(C)(C)OC2	-6.9%	-8.4%	16.5µM*	-7.6%	-10.5	10.9%	7.94µM*
CC1CCCCN1S(=O)(=O)c1ccc(NC(=O)c2cccc(-n3cnnn3)c2)cc1 (centres undefined)	-3.8%	?	2.6%	-0.1%	·	·	·
CC(=O)OCC(=O)[C@@]12OC3(CCCC3)O[C@@H]1C[C@H]1[C@@H]3CCC4=CC(=O)C=C[C@]4(C)[C@@]3(F)[C@@H](O)C[C@@]12C	0.8%	-17.0%	14.1µM*	11.7%	4.5	-11.3%	7.08µM*
O=C(NC1CCCCC1)C(c1ccccc1)N(Cc1ccco1)C(=O)Cn1cnc2ccccc21 (centres undefined)	-8.3%	-7.0%	11.7µM*	-4.7%	-1.8	-8.1%	6.31µM*
CCc1ccc(OCCn2c(C3CC(=O)N(Cc4ccc(F)cc4)C3)nc3ccccc32)cc1 (centres undefined)	·	-17.4%	?	-1.6%	-3.8	-8.0%	?
CC(C)c1ccccc1-n1c(SCc2cc(=O)oc3ccc4ccccc4c23)nnc1-c1cccnc1	0.7%	-7.3%	?	8.9%	6.6	-24.3%	11.2µM*
Cc1cc(O)c(C(=O)/C=C/c2ccc(Cl)cc2)c(=O)o1	0.9%	-1.7%	-3.7%	31.9%	·	·	·
Cc1ccc(NC(=O)CCNS(=O)(=O)c2ccccc2)c(C(=O)c2ccccc2)c1	-3.0%	-0.5%	2.7%	0.0%	·	·	·
SMILES	TSG101-PTAP inh	Anesthetic bind	mIDH1 inhibitor	ERG-DNA inh	IDH1 autofl	IDH1 WT	IDH1 R132H conf
FC(F)(F)c1cccc(Nc2c3c(nc4ccc(Cl)cc24)CCC3)c1	·	?	?	-0.8%	3.5	1.6%	?
CCOC(=O)CSC1=NC(=O)/C(=C/c2ccc(Br)cc2)S1	1.8%	-8.8%	?	15.2%	1.2	70.8µM*	35.5µM*
CCOc1ccc(NN=C(C(=O)OC)C(=O)OC)c([N+](=O)[O-])c1	-0.6%	-6.7%	-0.7%	7.0%	·	·	·
CCc1ccc(NC(=O)C2=CC(c3cccs3)=NS(=O)(=O)N2C)cc1	-8.3%	?	8.1%	-2.3%	·	·	·
CCOC(=O)c1ccc(NC(=O)N2CCN(CCc3ccccc3)CC2)cc1	-7.0%	-5.9%	3.2%	6.5%	·	·	·
Cc1ccc(O)c(-c2n[nH]c3c2C(c2ccc(F)cc2)N(Cc2ccco2)C3=O)c1 (centres undefined)	·	-14.7%	39.8µM*	6.6%	-6.2	-14.3%	28.2µM*
COc1cc2c(-c3ccccc3Cl)nc3c(c(C)nn3-c3ccccc3)c2cc1OC	·	343.9%	?	6.0%	-1.8	0.4%	5.01µM*
Cc1ccc(C(C(=O)NC2CCCC2)N(Cc2ccc(F)cc2)C(=O)c2snc(C(N)=O)c2N)o1 (centres undefined)	-4.7%	-23.5%	?	-3.8%	-11.6	10.9%	?
CNC(=O)/C(C#N)=C/c1c(N(Cc2ccccc2)Cc2ccccc2)nc2ccccn2c1=O	-3.0%	-4.8%	52.1µM*	13.5%	-6.0	-1.1%	25.1µM*
COc1ccccc1N(C(=O)c1snc(C(N)=O)c1N)C(C(=O)NCc1ccccc1)c1ccc(O)cc1 (centres undefined)	-4.6%	3.0%	58.5µM*	0.6%	6.2	-1.5%	22.4µM*
COc1ccc(CC(=O)N2CCc3ccccc32)cc1	-0.8%	-0.6%	3.0%	-2.7%	·	·	·

Screens from PubChem.
